Test results published in the supplement of paper PMC8728848.
The full list was thinned out, with the strongest signals kept by preference.

How the values were obtained:
Assay in all cases: glycan array binding signal (z-score within array); higher = stronger binding
Settings in all cases: glycan notation: IUPAC condensed, linker removed; mutation: R85A
[1] = molecular target: Fuc(a1-2)Gal(b1-3)GlcNAc(b1-2)Man(a1-3)[Fuc(a1-2)Gal(b1-3)GlcNAc(b1-2)Man(a1-6)]Man(b1-4)GlcNAc(b1-4)GlcNAc
Outline: (§1)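 The binding signal is a Z-score computed within each array. Data were drawn from 3228 arrays in the Consortium for Functional Glycomics database, restricted to those with a known protein sequence. Scores were averaged over arrays of the same protein sequence at different concentrations or buffers, and over linkers, and negative values can be taken as non-binding.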

Fuc(a1-2)Gal6S(b1-4)Glc = molecular target: Fuc(a1-2)Gal6S(b1-4)Glc
Outline: as §1

[2] = molecular target: Fuc(a1-2)[Gal(a1-3)]Gal(b1-3)GlcNAc(b1-2)Man(a1-3)[Fuc(a1-2)[Gal(a1-3)]Gal(b1-3)GlcNAc(b1-2)Man(a1-6)]Man(b1-4)GlcNAc(b1-4)GlcNAc
Outline: as §1

[3] = molecular target: Fuc(a1-2)[Gal(a1-3)]Gal(b1-4)GlcNAc
Outline: as §1

[4] = molecular target: Fuc(a1-3)[Gal(b1-4)]Glc6S
Outline: as §1

[5] = molecular target: Fuc(a1-3)[Gal(b1-4)]GlcNAc(b1-3)Gal(b1-3)[Fuc(a1-4)]GlcNAc
Outline: as §1

Gal(a1-3)Gal(b1-4)Glc = molecular target: Gal(a1-3)Gal(b1-4)Glc
Outline: as §1

Gal(a1-4)Gal(b1-4)Glc = molecular target: Gal(a1-4)Gal(b1-4)Glc
Outline: as §1

[6] = molecular target: Gal(b1-3)Gal(b1-4)GlcNAc(b1-2)Man(a1-3)[Gal(b1-3)Gal(b1-4)GlcNAc(b1-2)Man(a1-6)]Man(b1-4)GlcNAc(b1-4)GlcNAc
Outline: as §1

[7] = molecular target: Gal(b1-3)GlcNAc(b1-2)Man(a1-3)[Gal(b1-3)GlcNAc(b1-2)Man(a1-6)]Man(b1-4)GlcNAc(b1-4)GlcNAc
Outline: as §1

[8] = molecular target: Gal(b1-3)GlcNAc(b1-3)Gal(b1-4)GlcNAc(b1-6)[Gal(b1-3)GlcNAc(b1-3)]Gal(b1-4)Glc
Outline: as §1

Gal3S(b1-3)GalNAc = molecular target: Gal3S(b1-3)GalNAc
Outline: as §1

Gal3S(b1-3)GlcNAc = molecular target: Gal3S(b1-3)GlcNAc
Outline: as §1

Gal3S(b1-4)Glc = molecular target: Gal3S(b1-4)Glc
Outline: as §1

Gal3S(b1-4)Glc6S = molecular target: Gal3S(b1-4)Glc6S
Outline: as §1

Gal3S(b1-4)GlcNAc6S = molecular target: Gal3S(b1-4)GlcNAc6S
Outline: as §1

Gal4S6S(b1-4)GlcNAc = molecular target: Gal4S6S(b1-4)GlcNAc
Outline: as §1

Gal6S(b1-4)Glc6S = molecular target: Gal6S(b1-4)Glc6S
Outline: as §1

[9] = molecular target: GlcNAc(b1-2)Man(a1-3)[GlcNAc(b1-2)Man(a1-6)]Man(b1-4)GlcNAc(b1-4)GlcNAc
Outline: as §1

[10] = molecular target: GlcNAc(b1-3)Gal(b1-4)GlcNAc(b1-3)Gal(b1-4)GlcNAc
Outline: as §1

Neu5Ac(a2-3)Gal(b1-4)Glc = molecular target: Neu5Ac(a2-3)Gal(b1-4)Glc
Outline: as §1

Neu5Ac(a2-3)GalNAc = molecular target: Neu5Ac(a2-3)GalNAc
Outline: as §1

[11] = molecular target: Neu5Ac(a2-6)Gal(b1-4)GlcNAc(b1-3)GalNAc
Outline: as §1

Neu5Ac(a2-8)Neu5Ac = molecular target: Neu5Ac(a2-8)Neu5Ac
Outline: as §1

B1: rAAL (Agrocybe aegerita), Q6WY08 (protein)
chain: MQGVNIYNISAGTSVDLAAPVTTGDIVTFFSSALNLNAGAGNPNNTTLNLFAENGAYLLHIAFRLQENVIIFNSRQPDGPWLVEQAVSDVANQFAGIDGKAMVTVFDHGDKYQVVINEKTVIQYTKQISGLTLSLSYNATEETSIFSTVVEAVTYTGLALEHHHHHH
[1]
  glycan array binding signal (z-score): -0.123
Fuc(a1-2)Gal6S(b1-4)Glc
  glycan array binding signal (z-score): -0.131
[2]
  glycan array binding signal (z-score): -0.093
[3]
  glycan array binding signal (z-score): -0.127
[4]
  glycan array binding signal (z-score): -0.13
[5]
  glycan array binding signal (z-score): -0.132
Gal(a1-3)Gal(b1-4)Glc
  glycan array binding signal (z-score): 1.02
Gal(a1-4)Gal(b1-4)Glc
  glycan array binding signal (z-score): -0.133
[6]
  glycan array binding signal (z-score): 9.2
[7]
  glycan array binding signal (z-score): -0.072
[8]
  glycan array binding signal (z-score): 0.051
Gal3S(b1-3)GalNAc
  glycan array binding signal (z-score): 14.6
Gal3S(b1-3)GlcNAc
  glycan array binding signal (z-score): 3.42
Gal3S(b1-4)Glc
  glycan array binding signal (z-score): 3.77
Gal3S(b1-4)Glc6S
  glycan array binding signal (z-score): 4.38
Gal3S(b1-4)GlcNAc6S
  glycan array binding signal (z-score): 0.209
Gal4S6S(b1-4)GlcNAc
  glycan array binding signal (z-score): -0.136
Gal6S(b1-4)Glc6S
  glycan array binding signal (z-score): -0.121
[9]
  glycan array binding signal (z-score): -0.127
[10]
  glycan array binding signal (z-score): -0.136
Neu5Ac(a2-3)Gal(b1-4)Glc
  glycan array binding signal (z-score): 0.216
Neu5Ac(a2-3)GalNAc
  glycan array binding signal (z-score): -0.131
[11]
  glycan array binding signal (z-score): 1.17
Neu5Ac(a2-8)Neu5Ac
  glycan array binding signal (z-score): -0.125
